Laboratory results taken from PubChem BioAssay (EPA / NIEHS).
Results filed as inconclusive are left out. Active and inactive are the calls of the source. Rule for the calls, unless noted: active = hit-call score of the fitted dose curve at least 0.9, where 1 is the maximum; inconclusive = response in the unintended direction; inactive = score below 0.9.

Legend:
[1] = target: Oxysterols receptor LXR-alpha (Homo sapiens) (UniProt Q13133); assay: ATG_LXRa_TRANS: Attagene TRANS-FACTORIAL HepG2 Assay for human Liver X Receptor alpha (LXRa) (AID 2282980); details: HepG2 Attagene TRANS reporter, LXRa transactivation
Chain of Oxysterols receptor LXR-alpha (Homo sapiens) (Q13133 whole entry, looked up, the tested form may be a part): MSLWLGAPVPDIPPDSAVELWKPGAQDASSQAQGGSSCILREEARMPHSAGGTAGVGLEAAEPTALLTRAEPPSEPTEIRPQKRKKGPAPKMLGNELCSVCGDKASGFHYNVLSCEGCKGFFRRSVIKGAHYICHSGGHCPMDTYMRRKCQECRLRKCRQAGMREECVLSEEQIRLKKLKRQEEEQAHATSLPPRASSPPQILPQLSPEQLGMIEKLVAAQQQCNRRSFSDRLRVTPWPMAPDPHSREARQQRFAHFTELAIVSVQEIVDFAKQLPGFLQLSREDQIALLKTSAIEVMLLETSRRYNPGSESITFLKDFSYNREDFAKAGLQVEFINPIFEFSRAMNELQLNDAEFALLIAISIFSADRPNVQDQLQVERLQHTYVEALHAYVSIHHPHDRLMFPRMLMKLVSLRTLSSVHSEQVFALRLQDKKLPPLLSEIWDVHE
Procedure, shortened: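 HepG2 cells transiently transfected with GAL4-UAS reporter units for chimeric NR-Gal4 proteins, exposed to chemicals for 24 h. Reporter mRNA quantified by RT-PCR and capillary electrophoresis; gain of signal fitted relative to DMSO.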

[2] = target: Nuclear receptor subfamily 4 group A member 2 (Homo sapiens) (UniProt P43354); assay: ATG_NURR1_TRANS: Attagene TRANS-FACTORIAL HepG2 Assay for human Nuclear Receptor Related Protein 1 (NURR1) (AID 2282985); details: HepG2 Attagene TRANS reporter, mRNA readout
Chain of Nuclear receptor subfamily 4 group A member 2 (Homo sapiens) (P43354 whole entry, looked up, the tested form may be a part): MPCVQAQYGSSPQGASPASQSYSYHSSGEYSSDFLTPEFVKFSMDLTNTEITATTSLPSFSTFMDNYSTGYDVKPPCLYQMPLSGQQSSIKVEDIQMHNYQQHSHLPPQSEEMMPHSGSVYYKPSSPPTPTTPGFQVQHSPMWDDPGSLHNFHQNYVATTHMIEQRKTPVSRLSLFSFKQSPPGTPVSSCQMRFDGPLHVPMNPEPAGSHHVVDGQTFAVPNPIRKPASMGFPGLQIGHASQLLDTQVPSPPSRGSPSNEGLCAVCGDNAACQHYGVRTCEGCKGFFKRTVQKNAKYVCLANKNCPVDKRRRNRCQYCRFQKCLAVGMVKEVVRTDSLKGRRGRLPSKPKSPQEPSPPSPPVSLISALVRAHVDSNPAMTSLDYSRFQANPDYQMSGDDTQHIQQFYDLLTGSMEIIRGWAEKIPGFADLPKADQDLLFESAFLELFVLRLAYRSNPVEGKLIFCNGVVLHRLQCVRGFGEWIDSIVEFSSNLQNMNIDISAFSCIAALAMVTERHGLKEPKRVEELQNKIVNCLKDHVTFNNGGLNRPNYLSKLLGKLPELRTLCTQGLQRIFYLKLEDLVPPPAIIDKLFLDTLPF
Procedure, shortened: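 HepG2 cells transiently transfected with GAL4-UAS reporter units and chimeric NR-Gal4 constructs; chemical exposure 24 h. Reporter mRNA quantified by RT-PCR, fluorescent labelling and capillary electrophoresis; gain of signal fitted relative to DMSO baseline.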

[3] = target: human Thyroid Receptor alpha (THRa1), THRA (gene 7067) (UniProt P10827); assay: ATG_THRa1_TRANS: Attagene TRANS-FACTORIAL HepG2 Assay for human Thyroid Receptor alpha (THRa1) (AID 2283014)
Chain of human Thyroid Receptor alpha (THRa1), THRA (gene 7067) (P10827 whole entry, looked up, the tested form may be a part): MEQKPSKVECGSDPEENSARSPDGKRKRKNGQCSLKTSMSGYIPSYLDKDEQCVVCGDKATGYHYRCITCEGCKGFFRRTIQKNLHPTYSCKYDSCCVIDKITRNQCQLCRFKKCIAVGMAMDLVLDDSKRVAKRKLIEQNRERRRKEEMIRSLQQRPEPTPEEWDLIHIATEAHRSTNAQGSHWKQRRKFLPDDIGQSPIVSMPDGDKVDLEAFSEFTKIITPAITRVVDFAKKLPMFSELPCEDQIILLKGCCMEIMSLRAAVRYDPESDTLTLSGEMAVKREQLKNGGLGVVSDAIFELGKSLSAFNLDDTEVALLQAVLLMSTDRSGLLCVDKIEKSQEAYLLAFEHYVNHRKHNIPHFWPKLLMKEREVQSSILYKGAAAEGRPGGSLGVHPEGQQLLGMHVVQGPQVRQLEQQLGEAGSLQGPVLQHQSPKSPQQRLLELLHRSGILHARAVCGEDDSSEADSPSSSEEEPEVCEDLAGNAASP
Procedure, shortened: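 HepG2 cells transiently transfected with chimeric NR-Gal4 and GAL4-UAS reporter units, dosed 24 h. Reporter mRNA quantified by RT-PCR, fluorescent labeling, HpaI digestion and capillary electrophoresis; gain-of-signal fit versus DMSO.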

[4] = ATG_PPRE_CIS: Attagene CIS-FACTORIAL HepG2 Assay for human Peroxisome Proliferator-activated Response Element (PPRE) (AID 2282958; active = hit-call score of the fitted dose curve at least 0.9, where 1 is the maximum; inactive = score below 0.9); details: HepG2 PPRE cis-element reporter, Attagene transcription factor profiling; actives raise or lower the signal
Procedure, shortened: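 HepG2, transient MRTU transfection (cis promoter elements, endogenous TFs). 24 h dosing. RNA → oligo(dT) RT → PCR → 6-FAM primer extension → HpaI digest → CE. Bidirectional fit vs DMSO.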

[5] = target: Nuclear receptor subfamily 1 group I member 3 (Homo sapiens) (UniProt Q14994); assay: ATG_CAR_TRANS: Attagene TRANS-FACTORIAL HepG2 Assay for human Constitutive Androstane Receptor (CAR) (AID 2282969); details: HepG2 Attagene TRANS-FACTORIAL CAR reporter;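 note: activators raise reporter mRNA above DMSO so AC50 marks induction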
Chain of Nuclear receptor subfamily 1 group I member 3 (Homo sapiens) (Q14994 whole entry, looked up, the tested form may be a part): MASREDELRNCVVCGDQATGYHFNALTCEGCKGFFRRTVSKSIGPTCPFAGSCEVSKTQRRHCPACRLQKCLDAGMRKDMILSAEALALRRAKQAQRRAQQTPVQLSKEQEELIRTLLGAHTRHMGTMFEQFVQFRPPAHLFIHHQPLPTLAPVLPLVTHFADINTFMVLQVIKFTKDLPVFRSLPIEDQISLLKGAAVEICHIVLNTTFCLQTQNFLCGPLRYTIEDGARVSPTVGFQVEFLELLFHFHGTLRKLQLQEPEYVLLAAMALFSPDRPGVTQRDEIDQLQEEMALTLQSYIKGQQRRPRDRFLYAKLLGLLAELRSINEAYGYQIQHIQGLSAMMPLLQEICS
Procedure, shortened: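 HepG2 cells transiently transfected with multiplexed GAL4-UAS reporter units expressing chimeric NR-Gal4 proteins; compound exposure 24 h. Reporter mRNA measured by RT-PCR, 6-FAM labelling, HpaI digestion and capillary electrophoresis; gain-of-signal fitted against DMSO baseline.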

[6] = ATG_GAL4_TRANS: Attagene TRANS-FACTORIAL HepG2 Assay for GAL4 (Internal Marker) (AID 2282976); details: HepG2 Attagene TRANS GAL4 internal marker reporter
Procedure, shortened: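 Background-control readout: GAL4-UAS reporter transcript in transiently transfected HepG2 cells after 24 h compound exposure. Measured by RT-PCR, 6-FAM primer extension, HpaI digest and capillary electrophoresis; gain-of-signal fit versus DMSO.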

[7] = target: Glucocorticoid receptor (Homo sapiens) (UniProt P04150); assay: ATG_GR_TRANS: Attagene TRANS-FACTORIAL HepG2 Assay for human Glucocorticoid Receptor (GR) (AID 2282978); details: HepG2 Attagene TRANS GR reporter, mRNA transcription;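 note: activators score as hits since higher reporter transcript over DMSO is fitted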
Chain of Glucocorticoid receptor (Homo sapiens) (P04150 whole entry, looked up, the tested form may be a part): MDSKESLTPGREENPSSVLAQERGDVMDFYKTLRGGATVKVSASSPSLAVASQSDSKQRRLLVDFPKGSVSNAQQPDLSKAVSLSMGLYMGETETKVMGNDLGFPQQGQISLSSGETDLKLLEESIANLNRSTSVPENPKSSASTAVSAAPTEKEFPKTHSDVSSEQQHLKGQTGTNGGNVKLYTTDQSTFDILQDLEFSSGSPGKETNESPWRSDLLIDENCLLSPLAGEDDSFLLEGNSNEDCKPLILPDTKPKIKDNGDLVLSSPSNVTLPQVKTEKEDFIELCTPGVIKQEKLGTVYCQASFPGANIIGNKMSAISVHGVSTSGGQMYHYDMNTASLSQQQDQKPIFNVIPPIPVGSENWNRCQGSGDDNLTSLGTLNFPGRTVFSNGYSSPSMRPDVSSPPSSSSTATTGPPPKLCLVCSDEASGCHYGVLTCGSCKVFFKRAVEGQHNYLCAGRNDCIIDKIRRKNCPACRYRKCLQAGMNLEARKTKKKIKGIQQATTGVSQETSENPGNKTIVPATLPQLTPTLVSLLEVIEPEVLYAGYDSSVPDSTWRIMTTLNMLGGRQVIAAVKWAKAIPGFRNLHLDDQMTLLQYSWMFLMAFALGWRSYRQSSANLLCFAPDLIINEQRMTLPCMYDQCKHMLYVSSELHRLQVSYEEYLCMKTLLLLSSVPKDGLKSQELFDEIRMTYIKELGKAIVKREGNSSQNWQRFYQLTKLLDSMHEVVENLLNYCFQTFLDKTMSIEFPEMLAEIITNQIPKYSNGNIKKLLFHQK
Procedure, shortened: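 Fluorescent capillary-electrophoresis quantitation of reporter mRNA is the readout, taken 24 h after dosing human HepG2 cells carrying transiently transfected GAL4-UAS reporter units activated by chimeric NR-GAL4 fusions; activity scored as induction over DMSO.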

[8] = target: human Peroxisome Proliferator-activated Receptor alpha (PPARa), PPARA (gene 5465) (UniProt Q07869); assay: ATG_PPARa_TRANS: Attagene TRANS-FACTORIAL HepG2 Assay for human Peroxisome Proliferator-activated Receptor alpha (PPARa) (AID 2283001)
Chain of human Peroxisome Proliferator-activated Receptor alpha (PPARa), PPARA (gene 5465) (Q07869 whole entry, looked up, the tested form may be a part): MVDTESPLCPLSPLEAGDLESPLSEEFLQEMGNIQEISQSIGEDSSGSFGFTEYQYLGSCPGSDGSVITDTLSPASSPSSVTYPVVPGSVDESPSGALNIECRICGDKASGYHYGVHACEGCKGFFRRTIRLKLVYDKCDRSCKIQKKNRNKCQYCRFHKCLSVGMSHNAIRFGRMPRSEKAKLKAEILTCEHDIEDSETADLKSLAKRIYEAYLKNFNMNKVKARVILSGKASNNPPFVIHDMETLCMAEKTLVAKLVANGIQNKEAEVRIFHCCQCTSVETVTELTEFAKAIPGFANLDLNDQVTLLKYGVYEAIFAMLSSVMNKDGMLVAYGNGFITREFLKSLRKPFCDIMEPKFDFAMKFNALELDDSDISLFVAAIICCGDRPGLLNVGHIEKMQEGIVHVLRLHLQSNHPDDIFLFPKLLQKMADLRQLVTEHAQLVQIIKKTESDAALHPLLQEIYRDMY
Procedure, shortened: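 HepG2 cells transiently transfected with multiplexed GAL4-UAS reporter units and chimeric NR-Gal4 constructs were dosed for 24 h. Reporter mRNA was measured by RT-PCR with fluorescent labelling and capillary electrophoresis; gain of signal fitted against DMSO.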

[9] = target: Peroxisome proliferator-activated receptor gamma (Homo sapiens) (UniProt P37231); assay: ATG_PPARg_TRANS: Attagene TRANS-FACTORIAL HepG2 Assay for human Peroxisome Proliferator-activated Receptor-gamma (PPARg) (AID 2283007)
Chain of Peroxisome proliferator-activated receptor gamma (Homo sapiens) (P37231 whole entry, looked up, the tested form may be a part): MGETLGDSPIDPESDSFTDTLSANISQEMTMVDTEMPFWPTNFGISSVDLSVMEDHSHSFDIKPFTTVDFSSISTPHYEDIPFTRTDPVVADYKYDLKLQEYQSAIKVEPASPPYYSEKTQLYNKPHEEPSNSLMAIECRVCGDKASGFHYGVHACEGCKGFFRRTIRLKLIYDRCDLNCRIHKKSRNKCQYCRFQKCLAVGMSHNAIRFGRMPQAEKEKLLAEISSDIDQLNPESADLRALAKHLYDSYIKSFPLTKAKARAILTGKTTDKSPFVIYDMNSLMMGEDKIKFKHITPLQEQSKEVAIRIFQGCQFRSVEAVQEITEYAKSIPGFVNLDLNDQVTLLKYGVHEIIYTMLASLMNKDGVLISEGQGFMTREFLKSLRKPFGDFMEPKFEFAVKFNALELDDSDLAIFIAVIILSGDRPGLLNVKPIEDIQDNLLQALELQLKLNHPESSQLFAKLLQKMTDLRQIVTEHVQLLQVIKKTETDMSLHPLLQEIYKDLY
Procedure, shortened: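 Transient transfection of HepG2 with GAL4-UAS-driven reporter units; chemical dosing 24 h; total RNA → oligo(dT) RT → PCR with reporter primers → 6-FAM primer extension → HpaI digest 2 h 37 C → capillary electrophoresis. Positive direction vs DMSO.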

[10] = TOX21_p53_BLA_p3_viability: Viability Assessment in the Tox21 HCT-116 p53 Agonism Beta-lactamase Assay, Phase 3 (AID 2283593);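 note: cells exposed to compound for 16 h before reading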
Procedure, shortened: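 HCT-116 cells (4000/well) rested 5 h at 37C, then got DMSO compounds by pin tool (217-fold dilution) for 16 h at 37C, 5% CO2. After the bla read, CellTiter-Glo was added and luminescence read at 30 min, room temperature.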

[11] = TOX21_p53_BLA_p4_viability: Viability Assessment in the Tox21 HCT-116 p53 Agonism Beta-lactamase Assay, Phase 4 (AID 2283597);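 note: hits lower the luminescence signal meaning cytotoxicity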
Procedure, shortened: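 HCT-116 p53-bla cells, 4000/well, dosed after 5 h attachment and incubated 16 h at 37 °C, 5% CO2. Viability from CellTiter-Glo ATP luminescence after 30 min at room temperature, taken after the beta-lactamase read; loss of signal indicates cytotoxicity.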

[12] = ACEA_ER_AUC_viability: ACEA Biosciences xCELLigence Real-Time Cell Analysis on Estrogen Receptor Agonism for Viability (AID 2283782);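 note: continuous compound exposure with impedance area under curve over 80 h; hit means loss of impedance signal meaning reduced cell growth or viability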
Procedure, shortened: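 T-47D human breast cells in phenol red-free RPMI1640 with 10% charcoal-stripped FBS were dosed with an 8-point 1:4 dilution series from 100 uM top final concentration, in duplicate. Impedance-based growth was followed for 80 h; AUC analysed versus DMSO.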

[13] = target: Hypoxia-inducible factor 1-alpha (Homo sapiens) (UniProt Q16665); assay: ATG_HIF1a_CIS: Attagene CIS-FACTORIAL HepG2 Assay for human Hypoxia Inducible Factor 1 (HIF1A) (AID 2282951; active = hit-call score of the fitted dose curve at least 0.9, where 1 is the maximum; inactive = score below 0.9); details: HepG2 Attagene cis-factorial HIF1a reporter transcription; actives raise or lower the signal
Chain of Hypoxia-inducible factor 1-alpha (Homo sapiens) (Q16665 whole entry, looked up, the tested form may be a part): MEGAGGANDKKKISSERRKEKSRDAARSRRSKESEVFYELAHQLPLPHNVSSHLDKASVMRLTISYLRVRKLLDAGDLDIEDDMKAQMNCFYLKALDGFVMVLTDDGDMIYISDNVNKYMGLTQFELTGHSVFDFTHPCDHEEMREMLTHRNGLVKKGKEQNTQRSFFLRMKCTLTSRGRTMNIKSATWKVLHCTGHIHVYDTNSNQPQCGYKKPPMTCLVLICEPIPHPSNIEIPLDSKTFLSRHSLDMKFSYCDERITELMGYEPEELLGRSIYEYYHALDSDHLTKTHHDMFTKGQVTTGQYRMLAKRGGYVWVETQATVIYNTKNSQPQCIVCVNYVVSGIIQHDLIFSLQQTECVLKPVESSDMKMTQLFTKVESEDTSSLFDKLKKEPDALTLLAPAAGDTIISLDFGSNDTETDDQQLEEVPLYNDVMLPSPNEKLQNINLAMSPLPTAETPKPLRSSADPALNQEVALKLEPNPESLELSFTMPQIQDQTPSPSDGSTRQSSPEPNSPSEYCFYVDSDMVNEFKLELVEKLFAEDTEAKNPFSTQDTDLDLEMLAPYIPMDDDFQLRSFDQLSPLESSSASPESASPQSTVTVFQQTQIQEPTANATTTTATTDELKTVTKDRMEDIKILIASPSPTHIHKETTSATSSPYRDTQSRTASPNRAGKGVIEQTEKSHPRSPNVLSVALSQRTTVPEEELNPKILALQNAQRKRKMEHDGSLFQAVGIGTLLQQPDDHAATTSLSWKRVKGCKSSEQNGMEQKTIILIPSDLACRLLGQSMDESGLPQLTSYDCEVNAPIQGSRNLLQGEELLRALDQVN
Procedure, shortened: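 Transient MRTU transfection of human HepG2 liver cells, 24 h compound treatment, then total RNA isolation, oligo(dT) reverse transcription, PCR amplification, fluorescent labelling and capillary electrophoresis of reporter fragments. Gain or loss relative to DMSO.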

[14] = ATG_M_19_TRANS: Attagene TRANS-FACTORIAL HepG2 Assay for M19 Transcription Factor (Internal Marker) (AID 2282974); details: HepG2 Attagene TRANS-FACTORIAL M19 internal marker reporter
Procedure, shortened: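 Fluorescence of 6-FAM-labelled reporter cDNA fragments, separated by capillary electrophoresis, served as the readout. These derived from HepG2 cells carrying transfected GAL4-UAS reporter units after 24 h dosing, with DMSO as negative control.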

[15] = target: human Peroxisome Proliferator-activated Receptor delta (PPARd), PPARD (gene 5467) (UniProt Q03181); assay: ATG_PPARd_TRANS: Attagene TRANS-FACTORIAL HepG2 Assay for human Peroxisome Proliferator-activated Receptor delta (PPARd) (AID 2283002)
Procedure, shortened: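 Multiplexed trans-activation format: HepG2 liver cells expressing exogenous NR-Gal4 chimeras and GAL4-UAS reporters were exposed for 24 h. Reporter mRNA was detected by RT-PCR with capillary electrophoresis fluorescence; activity fitted as gain of signal relative to DMSO.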

[16] = target: human RAR-related Orphan Receptor gamma (RORg), RORC (gene 6097) (UniProt P51449); assay: ATG_RORg_TRANS: Attagene TRANS-FACTORIAL HepG2 Assay for human RAR-related Orphan Receptor gamma (RORg) (AID 2283011)
Procedure, shortened: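 HepG2 cells transiently transfected with GAL4-UAS reporter units and chimeric RORg-Gal4 construct; after 24 h chemical exposure, reporter mRNA measured by RT-PCR with fluorescent capillary electrophoresis, gain of signal fitted against DMSO.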

[17] = target: human Vitamin D Receptor (VDR), VDR (gene 7421) (UniProt P11473); assay: ATG_VDR_TRANS: Attagene TRANS-FACTORIAL HepG2 Assay for human Vitamin D Receptor (VDR) (AID 2283022)
Procedure, shortened: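 HepG2 cells were transiently transfected with GAL4-UAS reporter units and a chimeric VDR-Gal4 construct, then dosed for 24 hours. Reporter mRNA was quantified by RT-PCR, fluorescent labeling, HpaI digestion and capillary electrophoresis; gain of signal analysed vs DMSO.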

[18] = target: human RAR-related Orphan Receptor beta (RORb), RORB (gene 6096) (UniProt Q92753); assay: ATG_RORb_TRANS: Attagene TRANS-FACTORIAL HepG2 Assay for human RAR-related Orphan Receptor beta (RORb) (AID 2283010)
Chain of human RAR-related Orphan Receptor beta (RORb), RORB (gene 6096) (Q92753 whole entry, looked up, the tested form may be a part): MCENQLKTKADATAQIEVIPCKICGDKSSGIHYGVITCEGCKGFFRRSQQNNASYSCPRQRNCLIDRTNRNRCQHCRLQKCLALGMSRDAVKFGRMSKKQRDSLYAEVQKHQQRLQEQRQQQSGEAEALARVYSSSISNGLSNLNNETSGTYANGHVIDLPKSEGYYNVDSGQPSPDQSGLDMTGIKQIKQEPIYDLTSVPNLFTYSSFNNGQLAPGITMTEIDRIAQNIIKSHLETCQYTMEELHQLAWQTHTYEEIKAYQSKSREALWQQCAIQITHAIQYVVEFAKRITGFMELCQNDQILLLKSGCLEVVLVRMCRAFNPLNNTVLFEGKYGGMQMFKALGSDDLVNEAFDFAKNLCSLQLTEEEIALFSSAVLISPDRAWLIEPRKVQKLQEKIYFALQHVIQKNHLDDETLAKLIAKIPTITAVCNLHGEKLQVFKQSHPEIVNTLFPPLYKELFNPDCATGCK
Procedure, shortened: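 HepG2 cells were transiently transfected with multiplexed GAL4-UAS reporter units expressing chimeric nuclear receptor–GAL4 proteins, then dosed for 24 h. Reporter mRNA was quantified by RT-PCR with fluorescent labelling and capillary electrophoresis; gain of signal was fitted relative to DMSO.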

Measured: outcome

CCCCn1cc[n+](C)c1
inactive: [1] | [2] | [3]

CCCOCCC
not listed: [3] | [13] | [14] | [15] | [16] | [17] | [18]
inactive: all other assays above

Nc1nnc(-c2ccc([N+](=O)[O-])o2)o1
inactive: [13] | [4] | [14] | [2] | [8] | [15] | [9] | [10] | [11]

CCCC(=O)OC
inactive: [13] | [2] | [8] | [9] | [16] | [17] | [10]

CC1(C)S[C@@H]2[C@H](NC(=O)[C@H](N)c3ccccc3)C(=O)N2[C@H]1C(=O)O
not listed: [5] | [12] | [13] | [14] | [15] | [17]
inactive: all other assays above

CC(C)CC(=O)O
inactive: [4] | [5] | [6] | [7] | [18] | [17] | [11] | [12]
